Reference: the supplement of paper PMC12494721
Where a name gives a salt, the structure may show the parent alone.

Each compound was assayed on Ruminococcus gnavus DSM 108212 (assay: fold change of 2-Phenylethylamine concentration vs plate DMSO controls (fold change (ratio)); higher = more amine produced, active = hit call of the paper (significant change in both replicates, either direction)). Conditions: incubation time: 27 h, anaerobic, 37 °C;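 for the amine columns active = adjusted P below 0.05 in both replicates with a change the same way and a mean fold change under 0.8 or over 1.25; inactive = the rest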.
Summary of the method: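 Each value is the fold change relative to DMSO-only wells on the same plate. Four gut bacterial strains were grown anaerobically in mGAM at 37 °C for 27 h in 80 µL wells, starting at OD 0.1 before a 1:1 dilution, with compounds at 20 µM final (sweeteners 50 µM). Whole cultures were extracted with cold acetonitrile/methanol containing 0.1% formic acid, centrifuged, and amines were quantified by LC–triple-quadrupole MS (dynamic MRM) against external calibration curves with within-batch drift correction. Values are means of 2 biological replicates.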

Question: Which “fold change of 2-Phenylethylamine concentration” value (shortened to “fold change”) does the source give for `OCC(O)CN1CCN(c2ccccc2)CC1` (stereo not drawn) [Dropropizine] (20 µM) here?
Answer: 1.05 (inactive)

Question: How did the “fold change” value turn out when `CN(C)CCC(c1ccc(Cl)cc1)c1ccccn1` (stereo not drawn) [Chlorpheniramine maleate] (20 µM) was run?
Answer: 1.02 (inactive)

Question: `CNCC(O)c1ccc(OC(=O)C(C)(C)C)c(OC(=O)C(C)(C)C)c1` (stereo not drawn) [Dipivefrin hydrochloride] (20 µM) was tested. Which “fold change” value did it give?
Answer: 1.16 (inactive)

Question: Which “fold change” value does the source give for `CC(=O)O[C@H]1C[C@@]2(C)[C@@H](C[C@@H](O)[C@H]3[C@@]4(C)CC[C@@H](O)[C@@H](C)[C@@H]4CC[C@@]32C)/C1=C(\CCC=C(C)C)C(=O)O` [Fusidic acid sodium salt] (20 µM) here?
Answer: 0.106 (active)

Question: With `CCOc1ccccc1OCC1CNCCO1` (stereo not drawn) [Viloxazine hydrochloride] (20 µM) as the compound, how does the “fold change” value read?
Answer: 0.696 (active)

Question: For `OC[C@H]1O[C@@H](O[C@H]2[C@H](O)[C@@H](O)[C@H](O)O[C@@H]2CO)[C@H](O)[C@@H](O)[C@H]1O` [Lactose] (50 µM), which “fold change” value is on record?
Answer: 0.976 (inactive)

Question: For `CCC(=O)c1ccc(O)cc1` [Paroxypropione] (20 µM), which “fold change” value is on record?
Answer: 0.952 (inactive)

Question: `CCOc1ccc2ccccc2c1C(=O)N[C@@H]1C(=O)N2[C@@H]1SC(C)(C)[C@@H]2C(=O)O` [Nafcillin sodium salt monohydrate] (20 µM) was tested. Which “fold change” value did it give?
Answer: 0.0511 (active)
